CYP2C9 act: activators of human CYP2C9; P11712; recombinant CYP2C9, luciferin-H conversion, luminescence; hits give high values; factor 1 = untreated enzyme, 0 = blocked; activation factor at 5 µM; 96,000 compounds, 1.4% hits;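 active = activation factor of 2 or more for CYP2C9 at a 5 µM dose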
CYP2C19 activ: cytochrome P450 2C19 (human) activation; P33261; recombinant CYP2C19, luciferin-H EGE luminescence; hits give high values; 0 = fully inhibited enzyme, 1 = untreated enzyme; activation factor at 5 µM; 96,000 tested, under 10 active; AID 1025;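 active = activation factor of at least 2 at 5 µM in the primary screen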
sEH inh: soluble epoxide hydrolase (human) inhibition. P34913. recombinant human sEH enzymatic activity assay. inhibition, % at 2 µM. 91,000 compounds, 0.34% hits; in the data active = inhibition above about 80%
Target sequence (P34913 whole entry, looked up): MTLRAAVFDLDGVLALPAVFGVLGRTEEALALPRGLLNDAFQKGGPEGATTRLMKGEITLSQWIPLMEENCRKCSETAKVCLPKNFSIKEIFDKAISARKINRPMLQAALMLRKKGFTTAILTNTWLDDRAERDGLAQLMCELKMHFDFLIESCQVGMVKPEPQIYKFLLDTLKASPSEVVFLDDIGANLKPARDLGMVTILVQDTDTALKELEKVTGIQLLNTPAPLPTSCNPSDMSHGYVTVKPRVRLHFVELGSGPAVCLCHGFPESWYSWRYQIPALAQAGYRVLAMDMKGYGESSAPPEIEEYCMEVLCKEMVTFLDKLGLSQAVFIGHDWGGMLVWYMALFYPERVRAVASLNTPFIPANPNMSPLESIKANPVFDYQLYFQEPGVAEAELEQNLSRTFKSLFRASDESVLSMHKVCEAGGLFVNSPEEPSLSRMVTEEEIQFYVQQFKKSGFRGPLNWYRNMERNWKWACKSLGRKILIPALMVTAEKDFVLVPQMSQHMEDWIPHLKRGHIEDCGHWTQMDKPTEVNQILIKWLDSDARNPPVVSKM
CYP2C9 inh: human CYP2C9 inhibition; P11712; CYP2C9 Supersomes, luciferin-H conversion, luminescence; inhibition, % at 5 µM; 96,000 compounds, 20% hits;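 active = blocking of liver enzyme CYP2C9 beyond about 50% at 5 µM, limit read from the data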
sEH activator: activators of human soluble epoxide hydrolase | P34913 | purified human sEH enzymatic activity, activator screen | activation, % at 2 µM | 91,000 compounds, 0.04% hits; in the data active = activation above about 37%
CYP2C19 inhib: blocks human cytochrome P450 2C19 | inhibition, % at 5 µM | CYP2C19 Supersomes, luciferin-H EGE luminescence, 30 min | AID 778 | 96,000 compounds, 21% hits | P33261;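 active = CYP2C19 inhibition above a set limit at 5 µM in the primary screen, cut at about 50% in these data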
Hits are given with their value; – = inactive; · = no result given. Rows were chosen to be rich in hits. Some 27% of all compounds tested hit in one or more screens of this group.

SMILES	CYP2C9 act	CYP2C19 activ	sEH inh	CYP2C9 inh	sEH activator	CYP2C19 inhib
CCC1CCCCN1C(=O)CSc1nnc(-c2ccco2)o1 (configuration not stated)	·	·	–	·	–	·
Cn1nc(-c2ccc(C(=O)Nc3cccnc3)cc2)c2ccccc2c1=O	–	–	–	53	–	58
CCOC(=O)N1CCN(S(=O)(=O)c2ccc3c(c2)oc(=O)n3C)CC1	–	–	–	–	–	58
CCCCCSc1nnc2c(n1)OC(C)N(C(C)=O)c1ccccc1-2 (configuration not stated)	–	–	·	–	·	–
CC(C)CCn1nnnc1C(c1ccc(N(C)C)cc1)N1CCN(C(=O)c2ccco2)CC1 (configuration not stated)	–	–	–	66	–	90
Cc1ccc(S(=O)(=O)N(Cc2nccn2C)C(C)C)cc1	–	–	–	–	–	–
O=C(O)c1cc([N+](=O)[O-])ccc1C(=O)Nc1ccccc1	–	–	–	–	–	–
CCOC(=O)C1=C(C)C(c2ccccc2OC)NC(=S)N1 (configuration not stated)	–	–	–	–	–	52.7
O=C(NC(=O)c1ccncc1)NC(c1ccccc1)c1ccccc1	–	–	–	–	–	–
CCN(CCNC(=O)CS(=O)(=O)Cc1nc(-c2cccc(OC)c2)oc1C)c1ccccc1	–	–	–	87.0	–	78.3
O=C(NC(NC1CCS(=O)(=O)C1)C(Cl)(Cl)Cl)c1ccc(Br)cc1 (configuration not stated)	–	–	–	–	–	–
CC(=O)N1CCN(c2ccc(NCc3ccc4c(c3)OCO4)cc2)CC1	–	–	–	–	–	–
Cn1c(=O)cc(OCCCC(=O)Nc2cccnc2)c2ccccc21	–	–	–	–	–	–
Cc1ccccc1NC(=O)CSCC(=O)Nc1ccccc1C	–	–	–	–	–	72
CC(=O)C1=C(C)NC(SCC(=O)c2ccc(Cl)cc2)=C(C#N)C1c1ccco1 (configuration not stated)	–	–	–	97	–	100
CCCn1c(=O)[nH]c(=O)c2c1nc(-c1ccc3c(c1)OCCO3)n2CCN1CCOCC1	–	–	–	–	–	–
CCN(CC)CCNC(=O)c1ccc2c(=O)n(CCc3ccccc3)c(=O)[nH]c2c1	–	–	·	–	·	–
Cc1ccc(N(CC(=O)N2CCn3c2nc2ccccc23)S(=O)(=O)c2c(C)n[nH]c2C)cc1	–	–	–	64	–	–
O=S(=O)(c1cccs1)N1CN(Cc2ccccc2)c2nc3ccccc3nc21	–	–	–	–	–	–
CCOC(=O)C(=CNc1cc(C)nn1-c1ccc(Cl)cc1)C(=O)OCC	–	–	–	77.2	–	71.2
Cc1ccc(-c2nn(CC(N)=O)c(=O)c3ccccc23)cc1S(=O)(=O)N(C)C	–	–	–	58.8	–	–
COc1ccccc1CNC(=O)CN(C)CC(=O)Nc1cccc(F)c1	–	–	–	85	–	92
Cc1c(C(=O)N2CCCC2)nnn1-c1nonc1N	–	–	–	–	–	52.2
Cc1cccc(OCC(=O)Nc2ccc(N3CCN(C(=O)c4ccco4)CC3)cc2)c1	–	–	–	–	–	66
Cn1c(=O)c(=O)n(C)c2cc(S(=O)(=O)N3CCc4ccccc43)ccc21	–	–	·	54.3	·	–
SMILES	CYP2C9 act	CYP2C19 activ	sEH inh	CYP2C9 inh	sEH activator	CYP2C19 inhib
CCOC(=O)C1=C(c2ccccc2)NC(SC)=C(C#N)C1c1ccco1 (configuration not stated)	–	–	–	78	–	–
COc1cc(C(=O)N2CCN(C(=O)c3ccccc3)CC2)cc(OC)c1OC	–	–	–	–	–	–
CC1=C(C(=O)OCC2CCCO2)C(c2ccccc2)NC(=O)N1 (configuration not stated)	–	–	·	–	·	62.2
CCOC(=O)N1CCC(Nc2c(NCCCN(CC)Cc3ccccc3)c(=O)c2=O)CC1	–	–	–	–	–	–
CCC1(CC)C(=O)NC(=O)NC1=NCCc1c[nH]c2ccccc12	–	–	–	–	–	–
CCOC(=O)c1nnn(-c2nonc2N)c1CSc1ccccn1	–	–	–	56	–	–
N#CCc1nc(CSc2nc3ccccc3s2)cs1	–	–	–	–	–	98
CCOc1cc2[nH]c(=O)n(CCCN3CCCC3=O)c(=O)c2cc1OCC	–	–	–	–	–	–
CC(=O)/C=C1\SC(CC(=O)O)C(=O)N1c1ccccc1 (configuration not stated)	–	–	–	–	–	–
C=CCc1c(C)nc(SC(C)C)[nH]c1=O	–	–	–	–	–	–
O=C(Cc1ccccc1)n1nc(-c2ccco2)nc1SCc1ccccc1	–	–	–	–	–	68
COc1cccc(N2CCN(Cc3nc(N)nc(N4CCCc5ccccc54)n3)CC2)c1	–	–	–	–	–	–
Cc1ccc(SCc2[nH]nc3c2C2(CCSCC2)C(C#N)=C(N)O3)cc1	–	–	–	–	–	–
O=C(OCc1cc(Cl)ccc1OC(F)F)c1cc(S(=O)(=O)O)ccc1O	–	–	–	73	–	–
CCc1nc(N)c(C#N)c(-c2ccncc2)c1C	–	–	–	72.7	–	99.8
CCOC(=O)CC1C(=O)NCCN1C(=O)NC1CCCCC1 (configuration not stated)	–	–	–	–	–	–
Cc1cc(N2CCC(C)CC2)nc2cccc(O)c12	3	–	–	–	–	–
COc1ccccc1NC(=S)NNC(=O)c1nn(C)c(C)c1Cl	–	–	–	–	–	–
Cc1ccc(CC2CC(=O)N(Cc3ccco3)C2=O)cc1 (configuration not stated)	–	–	–	55	–	88
CCn1c(=O)cc(O)c2c(=O)n(C)c(=O)n(C)c21	–	–	–	–	–	–
CCNS(=O)(=O)c1cc(S(C)(=O)=O)ccc1Cl	–	–	–	–	–	–
Cc1cc2cc(CN(Cc3ccc4c(c3)OCO4)C(=O)c3cnccn3)c3nnnn3c2cc1C	–	–	–	63.2	–	60.6
C=CCn1c(SCC(=O)Nc2sc3c(c2C#N)CCC3)nnc1C1COc2ccccc2O1 (configuration not stated)	–	–	–	66.4	–	–
COc1ccc(-c2nnn(Cc3nn[nH]n3)n2)cc1OC	–	–	–	58	–	–
CN(CCc1ccccn1)C(=O)CN(C)S(=O)(=O)c1ccc2c(c1)c(=O)n(C)c(=O)n2C	–	–	–	–	–	–
COC(=O)c1cccc(NC(=O)CSc2nnnn2C)c1	–	–	–	–	–	–

Compound activity from PubChem.
